Only a sample is shown.
aSyn 5UTR act = Activators via SNCA 5'UTR binding, MLPCN; alpha-synuclein 5'UTR reporter, activators screen; activity score, % (tested at 7.5 µM), hits read low; actives 7.1% (n = 300,000); in the data active = activity score below about -60%
The depositor's hits bear a star.

SMILES | aSyn 5UTR act
Cc1ccc(-c2cc3nn(-c4ccccc4)c(N)c3c(=O)o2)cc1 | -96*
COc1ccc(-c2cc(C(=O)NCc3cccnc3)no2)cc1 | -117*
O=C(/C=C/c1ccc(Br)o1)Nc1nccs1 | -149*
COCCNc1ncnc2c1cnn2-c1ccc(Cl)cc1 | -78*
Cc1ccc(NC(=O)CN(C)S(=O)(=O)c2cccs2)cc1C | -86*
c1ccc(Nc2cccc(Nc3ccccc3)n2)cc1 | -125*
CCn1c2ccccc2c2cc(NC(=O)c3cc(OC)cc(OC)c3)ccc21 | 101
Nc1c(N=Nc2ccccc2F)c(=O)[nH]n1-c1ccccc1 | -125*
O=C1C(=O)c2ccc(-c3ccccc3)cc2-c2ccccc21 | 119
O=[N+]([O-])c1ccc(/C=C2\CCC(C3=CCCC3)=C2N2CCOCC2)cc1 | -74*
O=C(c1ccc(-c2cccc(Cl)c2Cl)o1)N1CCOCC1 | -133*
CCc1ccn2cc(-c3ccc4c(c3)OCO4)nc2c1 | 107
Cc1cc(C)n2c(Br)c(CSc3nc4ccccc4s3)nc2n1 | -79*
Cc1nc(C)c(C(=O)Nc2nc3c(C)cccc3s2)o1 | -74*
Cc1nc(N/N=C\c2ccc3c(c2)OCO3)sc1C | -128*
Cc1ccccc1NC(=O)c1cnn(-c2ccccc2)c1C | -164*
O=C(Nc1ccc2nc(-c3cccnc3)[nH]c2c1)C1CCCCC1 | -72*
O=C(Nc1ccc2nc(-c3ccc(Br)o3)[nH]c2c1)c1ccco1 | -106*
O=C(O)CCCc1ccc2c(c1)CCc1ccccc1-2 | 109
COc1ccc(-c2nc(NC(=O)CSc3nnc(C)s3)ns2)cc1 | -70*
Oc1ccc(Nc2nc(-c3ccc4ccccc4c3)cs2)cc1 | -210*
COc1cc(C2Nc3ccccc3C(=O)N2c2ccc(Cl)cc2)c(Cl)cc1OCC(=O)O (stereo not drawn) | -137*
COc1ccccc1CCNC(=O)c1ccoc1C | -72*
CCc1ccc(CNc2ccc3c(c2)ncn3C)cc1 | -156*
Cc1cc2cc(C=C(C#N)C#N)c(Cl)nc2cc1C | -75*
SMILES | aSyn 5UTR act
CC1CCN(C(=O)c2cc3ccccc3o2)CC1 | -131*
O=C(CSc1n[nH]c(-c2ccccn2)n1)Nc1ccc(F)cc1 | 73
CCc1c(C)nc(Nc2nc(C)c3cc(OC)ccc3n2)[nH]c1=O | -102*
Cc1ccc(C(=O)CN2C(=O)c3ccccc3S2(=O)=O)cc1 | 109
Cc1ccc(-c2noc(-c3ccno3)n2)cc1 | -126*
COc1ccccc1-c1cc(C(=O)NC2CCN(C)CC2)c2ccc(Cl)c(C)c2n1 | 101
CC(=O)c1cccc(NC(=S)NC(=O)c2ccc(C)cc2Cl)c1 | -70*
O=S(=O)(c1ccccc1)N1CCN(c2nc3ccccc3s2)CC1 | -83*
COc1cccc2cc(C(=O)NCc3ccccn3)c(=O)oc12 | -164*
Cc1ccc2c(C(=O)CSc3ccccc3)c(C)[nH]c2c1 | -109*
CC(C)(C)c1cc[n+](C2=C([O-])c3ccccc3C(=O)/C2=N\S(=O)(=O)c2ccccc2)cc1 | 84
O=[N+]([O-])c1ccc(O)c(/C=N/Nc2ccc(Cl)nn2)c1 | 100
COC(=O)/C=C/c1ccccc1S(=O)(=O)N(Cc1ccccc1)Cc1ccco1 | 89
O=C(/C=C/c1ccc(O)cc1)c1ccccc1 | -118*
CC(=O)c1cccc(NC(=S)NC(=O)CC(C)(C)C)c1 | -134*
CCOc1cc2nc3c4ccccc4n(C)c3nc2cc1OCC | -62*
Oc1ccccc1/C=N/NC1=NCCCCC1 | -161*
CCc1ccc(C(=O)Cn2ccsc2=N)cc1 | -102*
O=C(Nc1ccc2nn(-c3ccccc3)nc2c1)c1ccc2c(c1)OCCO2 | -82*
COc1cc(/C=C/C(=O)NC(=O)c2ccccc2O)ccc1O | -161*
COC(=O)Cc1ccc(NC(=S)Nc2ccccn2)cc1 | -63*
CN(C)CCCNC(=O)c1ccc(-c2nc(-c3ccc(Cl)cc3)cs2)cc1 | 118
CN(C)S(=O)(=O)c1cccc(C(=O)Nc2ccc(Cl)cn2)c1 | -116*
COc1cccc(OCCOc2ccccc2[N+](=O)[O-])c1 | -155*
Cc1ccc(-c2cc(C(=O)NCc3ccccn3)c3ccccc3n2)cc1C | -124*
SMILES | aSyn 5UTR act
Cc1ccc(S(=O)(=O)N/N=C2/CC(c3ccccc3)Oc3ccccc32)cc1[N+](=O)[O-] (stereo not drawn) | -106*
N/C(=N\C(=S)Nc1ccccc1)c1ccccc1 | -170*
CCc1cc2c(=O)c(-c3ccc4c(c3)OCCO4)coc2cc1OS(C)(=O)=O | -116*
CCCc1sc(N/N=C/c2ccccn2)nc1-c1ccc(Br)cc1 | 82
CC(C)N1CCc2c(sc(NC(=O)c3ccc([N+](=O)[O-])o3)c2C(N)=O)C1 | 104
C=CCNc1nc(Nc2ccccc2F)nc(OCC)n1 | -122*
Cn1cc(C(=O)N/N=C/C(Br)=C\c2ccccc2)ccc1=O | -83*
c1ccc2oc(SCc3cn4ccsc4n3)nc2c1 | -122*
Cc1ccc(/C(N)=N/OC(=O)CCC2CCCC2)cc1 | -85*
O=C(N/N=C/C=C/c1ccco1)c1ccccc1Cl | -107*
O=C(Nc1ccc2nc3ccccc3nc2c1)c1ccccc1 | -97*
Cc1ccc(C2=NN(S(C)(=O)=O)C(c3cccs3)C2)cc1 (stereo not drawn) | -146*
CCCn1nnc(NC(=O)c2ccc(Br)cc2)n1 | -137*
Cc1ccc(-c2cc(C(=O)NCC3CCCO3)no2)cc1 (stereo not drawn) | -76*
Clc1ccc(-c2cc(CSc3cccc(Cl)c3)on2)cc1 | -67*
CN(C)CCN(C(=O)c1ccc(N2C(=O)CCC2=O)cc1)c1nc2cc3c(cc2s1)OCCO3 | -75*
Clc1cccc(/C(Cc2nc3ccccc3[nH]2)=N\Nc2ccccc2)c1 | -64*
O=C(Nc1ccccc1)c1cc2n(n1)C(C(F)(F)F)CC(C1CC1)N2 (stereo not drawn) | -168*
COCc1cc(C)nc(SCC(=O)c2ccc(O)c(O)c2)c1C#N | -80*
CC(=O)c1cccc(Nc2nc(-c3ccccc3)cs2)c1 | -145*
Clc1ccc(-c2nnc(-c3ccccc3Cl)o2)cc1 | -82*
COc1ccc(-c2ccc3oc(-c4ccsc4)cc3c2)cc1 | -140*
Cn1nc(-c2ccccn2)nc2c(=O)n(C)c(=O)nc1-2 | 94
CN(C)/C=N/c1nc(-c2ccc3ccccc3c2)cs1 | -145*
Clc1cccc(Cl)c1Cn1nnc(N2CCCC2)n1 | -64*
CN(C)c1ccc(NC(=O)c2ccc(COc3cccc(Cl)c3)o2)cc1 | -112*
CC1CCC(C(C)C)C(OC(=O)Cn2c(-c3ccc(Cl)cc3)[n+](C)c3ccccc32)C1 (stereo not drawn) | 61
CC(=O)N1N=C(c2ccc(C)cc2)OC1c1ccc(C(C)C)cc1 (stereo not drawn) | -182*
COc1ccc(C(=O)O/N=C(\N)c2cccc(C)c2)cc1OC | -165*
O=C(C[n+]1cc(-c2ccc(F)cc2)n2c1CCC2)Nc1nc(-c2ccc(F)cc2)cs1 | -63*

Assay outcomes from PubChem.
